Results from PubChem BioAssay (NCATS).
Records with an inconclusive call do not appear. Calls of active or inactive are those of the source. Calls follow the shape of the dose curve; as a rule, active = well fitted curve in the direction sought with a large enough effect; inconclusive = small, poorly fitted or top-dose-only effect, or another doubt; inactive = no such curve, though single readings can be large; an effect the other way counts as inactive or inconclusive.

Tests used:
[1] = qHTS of pediatric cancer cell lines to identify multiple opportunities for drug repurposing: Primary screen for TC32 cells (AID 1347089); also: nearly all actives have a fitted effect of over 60% in size
Method in brief: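 TC32 cells, 500-1,000/well in growth medium, compound-treated 48 h at 37 °C; viability from CellTiter-Glo luminescence. Primary screen: MIPE 11-point (0.78 nM–46 µM final), NPC 8-point (0.59 nM–46 µM final); confirmatory at 11-point dilutions.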

[2] = qHTS of pediatric cancer cell lines to identify multiple opportunities for drug repurposing: Primary screen for DAOY cells (AID 1347090); also: nearly all actives have a fitted effect of over 55% in size
Method in brief: (§1)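 Viability measured as metabolically active cells via CellTiter-Glo luminescence following 48 hours of compound exposure, 11-point dilutions in confirmatory testing. 500-1,000 cells/well plated 5 hours before dosing; controls were DMSO and 2.3 µM bortezomib.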

[3] = qHTS of pediatric cancer cell lines to identify multiple opportunities for drug repurposing: Primary screen for A673 cells (AID 1347092); also: nearly all actives have a fitted effect of over 45% in size
Method in brief: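 A673 cells (500-1,000 cells/well) were treated 48 hours at 37 degrees C with compounds at 11-point (0.78 nM to 46 µM) or 8-point (0.59 nM to 46 µM) dilutions. Viability read by CellTiter-Glo luminescence; concentration-response curves fitted.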

[4] = qHTS of pediatric cancer cell lines to identify multiple opportunities for drug repurposing: Primary screen for SK-N-MC cells (AID 1347093)
Method in brief: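 Metabolically active cells were quantified by ATP-dependent luminescence (CellTiter-Glo, 15 min at room temperature) following 48 h treatment. Cells had been plated at 500-1,000 per well and settled for 5 h beforehand.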

[5] = qHTS of pediatric cancer cell lines to identify multiple opportunities for drug repurposing: Primary screen for BT-37 cells (AID 1347094)
Method in brief: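 CRCs from 8- or 11-point titrations (lowest final 0.59 nM NPC, 0.78 nM MIPE). Cell viability: CellTiter-Glo after 48 h incubation, 15 min room-temperature development, luminescence imaging.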

[6] = qHTS of pediatric cancer cell lines to identify multiple opportunities for drug repurposing: Primary screen for SJ-GBM2 cells (AID 1347091)
Method in brief: as §1

Measured: Potency
Potency is read from the fitted curve at half-maximal effect.

COC(=O)c1cc(Cl)c(NC(C)=O)cc1OC
not listed: [6]
inactive: all other assays above

O=C(O)c1cn(C2CC2)c2cc(Cl)c(F)cc2c1=O
not listed: [6]
inactive: all other assays above

C/C(=N/NC(=O)c1ccncc1)C(=O)O
inactive: [1] | [2] | [3] | [5]

O=[N+]([O-])c1ccc(O)c2ncccc12
active: [1] 13.3 µM | [2] 2.66 µM | [6] 2.66 µM | [5] 15.5 µM

CCOC(=O)c1ccc(O)c(O)c1
inactive: [1] | [2] | [3] | [5]

Cc1cc(O)c(C)c(C)c1O
inactive: [1] | [2] | [6] | [5]

Cc1coc2ccccc2c1=O
not listed: [3]
inactive: all other assays above

Nc1c[n+](N2CCOCC2)no1
inactive: [1] | [2] | [6] | [5]

O=C1NC(c2ccccc2)(c2ccccc2)C(=O)N1COP(=O)(O)O
inactive: [1] | [2] | [3] | [5]

Nc1ncnc2nc[nH]c12
not listed: [6]
inactive: all other assays above

Clc1ccc2c(c1)Nc1ccccc1S2
not listed: [6]
inactive: all other assays above

COC(=O)c1cc(S(N)(=O)=O)ccc1OC
not listed: [6]
inactive: all other assays above

COc1cc2nc(Cl)nc(N)c2cc1OC
inactive: [1] | [2] | [6] | [5]

CCC(=O)O[C@H]1[C@H](O[C@@H]2[C@@H](C)[C@H](O[C@H]3C[C@@](C)(OC)[C@@H](O)[C@H](C)O3)[C@@H](C)C(=O)O[C@H](CC)[C@@](C)(O)[C@H](O)[C@@H](C)C(=O)[C@H](C)C[C@@]2(C)O)O[C@H](C)C[C@@H]1N(C)C
not listed: [6]
inactive: all other assays above

CCC(C(=O)OCCN1CCOC(c2ccccc2)C1C)c1ccccc1 (configuration not stated)
not listed: [6]
inactive: all other assays above

O=C(O)CCCC[P+](c1ccccc1)(c1ccccc1)c1ccccc1
not listed: [6]
inactive: all other assays above

O=C1OC2(c3ccccc31)c1cc(I)c(O)c(I)c1Oc1c2cc(I)c(O)c1I
inactive: [1] | [3] | [5]

Cc1cc2nc3ccc(=[N+](C)C)cc-3sc2cc1N
active: [2] 13.3 µM | [6] 21.1 µM | [3] 10.6 µM | [4] 1.33 µM | [5] 17.4 µM

CCOc1c(N2CCOCC2)cnn(C)c1=O
not listed: [1]
inactive: all other assays above

CCOC(=O)Cn1cccc1-c1nc(-c2ccc(OC)cc2)c(-c2ccc(OC)cc2)s1
not listed: [1]
inactive: all other assays above

C/C=C(/C(=C/C)c1ccc(OC(C)=O)cc1)c1ccc(OC(C)=O)cc1
inactive: [1]
active: [4] 5.31 µM

CCOC(=O)Oc1ccc(CCNC(=O)[C@H](CCSC)NC(C)=O)cc1OC(=O)OCC
not listed: [1]
inactive: all other assays above

C[C@@H](O[C@H]1OCCN(Cc2n[nH]c(=O)[nH]2)[C@H]1c1ccc(F)cc1)c1cc(C(F)(F)F)cc(C(F)(F)F)c1
active: [6] 21.1 µM | [5] 21.9 µM
inactive: [1]

O=C(CCCl)NCc1ccccc1
not listed: [1]
inactive: all other assays above

CCCCCCOC(=O)NC(=N)c1ccc(NCc2nc3cc(C(=O)N(CCC(=O)OCC)c4ccccn4)ccc3n2C)cc1
inactive: [2]
active: [6] 21.1 µM

Cc1onc(-c2ccccc2)c1C(=O)Cl
not listed: [1]
inactive: all other assays above

CC(C)(C)c1ccc(O)c(O)c1
active: [2] 24.3 µM | [6] 30.6 µM | [3] 15.4 µM | [4] 6.86 µM

O=C(O)c1ccccc1Nc1cc(Cl)ccc1C(=O)O
inactive: [1] | [6] | [5]

CCOC(=O)NNc1ccc(N(CC)CC(C)O)nn1 (configuration not stated)
inactive: [1] | [3] | [4]

OC1(c2ccc(Cl)c(C(F)(F)F)c2)CCN(CCCC(c2ccc(F)cc2)c2ccc(F)cc2)CC1
active: [1] 16.7 µM | [5] 11 µM

COc1ccc(-n2nc(CCC(=O)N(C)O)cc2-c2ccc(Cl)cc2)cc1
active: [1] 16.7 µM | [4] 23.7 µM

COC(=O)c1cc(Cl)ccc1OC
inactive: [1] | [3] | [4] | [5]

COc1c(C)c2c(c(O)c1C/C=C(\C)CCC(=O)OCCN1CCOCC1)C(=O)OC2
active: [1] 0.745 µM | [5] 0.347 µM

O=C(Nc1ccc(Cl)cc1)Nc1ccc(Cl)c(C(F)(F)F)c1
active: [2] 13.3 µM | [6] 3.35 µM | [3] 21.1 µM | [4] 4.73 µM | [5] 27.6 µM

CCCCCOc1ccccc1/C(=C\SC)n1ccnc1
active: [3] 26.6 µM
inactive: [2] | [6]

Oc1ccc(CCNCCCCCCNCCc2ccccc2)cc1O
inactive: [2]

CC(=O)O[C@@H]1CC2C3CCc4cc(OC(=O)c5ccccc5)ccc4C3CCC2(C)[C@H]1OC(C)=O (some centres not stated)
not listed: [1]
inactive: all other assays above

OCc1cccnc1
not listed: [1]
inactive: all other assays above

CN1C(=O)CC(C)(c2ccccc2)C1=O (configuration not stated)
inactive: [1] | [6] | [5]

O=C(O)Cc1ccc(OCCNC[C@H](O)c2ccccc2)cc1
inactive: [2] | [6] | [3] | [4]

CC(C(=O)O)c1ccc(/C=C2\CCCCC2=O)cc1 (configuration not stated)
not listed: [1]
inactive: all other assays above

Cc1ccc(-c2ccccc2C#N)cc1
not listed: [1]
inactive: all other assays above

COC(=O)c1ccc(NC(C)=O)cc1OC
inactive: [1] | [3] | [4] | [5]

COC(=O)c1cc(Cl)ccc1NS(=O)(=O)C(F)(F)F
inactive: [1] | [3] | [4] | [5]

COc1ccc(CCC(C)=O)cc1
inactive: [1] | [3] | [4] | [5]

CO/N=C(/C(=O)N[C@@H]1C(=O)N2C(C(=O)O)=C(Cn3nnc(C)n3)CS[C@H]12)c1csc(N)n1
not listed: [1]
inactive: all other assays above

O=C(O)Cn1c(=O)n(Cc2ccc(Br)cc2F)c(=O)c2ccc(Cl)cc21
not listed: [1]
inactive: all other assays above

CCCCCCCCCCCC[N+](C)(C)Cc1ccccc1
active: [2] 16.8 µM | [3] 8.41 µM | [4] 2.66 µM
inactive: [6]

CC[C@@]1(O)C(=O)OCc2c1cc1n(c2=O)Cc2c-1nc1ccccc1c2/C=N/OC(C)(C)C
active: [2] 0.106 µM | [6] 0.0266 µM | [3] 0.0335 µM | [4] 0.0211 µM | [5] 0.0309 µM

CN1N=C(C(N)=O)CCC1=O
inactive: [1] | [3] | [4] | [5]

C[C@]12CCC(=O)C=C1CC[C@@H]1[C@@H]2[C@@H](O)C[C@@]2(C)[C@H]1CC[C@]2(O)C(=O)COC(=O)CCC(=O)O
not listed: [1]
inactive: all other assays above

CCCC(=O)OCOC(=O)C1=C(C)NC(C)=C(C(=O)OC)C1c1cccc(Cl)c1Cl (configuration not stated)
not listed: [1]
inactive: all other assays above

CN1CCC(N(Cc2cccs2)c2ccccc2)CC1
active: [4] 26.6 µM
inactive: [1]

CC(C)=CCNc1ncnc2c1ncn2[C@@H]1O[C@H](CO)[C@@H](O)[C@H]1O
active: [1] 5.92 µM | [3] 2.66 µM | [4] 3.76 µM | [5] 6.17 µM

Cc1ccc(C(=O)Oc2ccc(C(O)CNC(C)(C)C)cc2OC(=O)c2ccc(C)cc2)cc1 (configuration not stated)
active: [4] 0.001 µM
inactive: [1] | [6]

CCOC(=O)CN1CCCC1=O
inactive: [1] | [3] | [4] | [5]

COc1ccc([C@@H]2Sc3ccccc3NC(=O)[C@@H]2O)cc1
active: [6] 7.5 µM

CSCC[C@H](NC(=O)[C@H](Cc1c[nH]c2ccccc12)NC(=O)CCNC(=O)OC(C)(C)C)C(=O)N[C@@H](CC(=O)O)C(=O)N[C@@H](Cc1ccccc1)C(N)=O
inactive: [6] | [3] | [4] | [5]
